For five molecules, growth results are on record in PubChem BioAssay (NCI).

The panel holds about 83,000 compounds, 20% with a hit somewhere; the sample as a whole holds those more often.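 Step 1: grow cells in 96-well plates. Step 2: add test compound at a single concentration. Step 3: incubate 48 h. Step 4: record percent growth.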 Values without a mark were called inactive. Active and inactive are the calls of the source. Rule for the calls: active = growth percent below 10; inactive = the rest.

What all share (assay): NCI-60 one-dose screen, 48 h (100 = growth as untreated, 0 = no growth, -100 = all killed)
What all share (settings): 10 µM

Assay [1] concerns K-562 leukemia.
For assay [2], the system named is MDA-MB-231 breast.
Assay [3] deals with RXF 393 renal.
Assay [4] relates to SF-268 CNS.
Assay [5] relates to SF-295 CNS.
Assay [6] deals with SF-539 CNS.
Assay [7] concerns UACC-257 melanoma.
For assay [8], the system named is M14 melanoma.
Assay [9] relates to HCT-15 colon.
For assay [10], the system named is HT29 colon.
Assay [11] deals with SNB-75 CNS.
In assay [12] the test system is SNB-19 CNS.
Assay [13] concerns U251 CNS.
Assay [14] has as its system PC-3 prostate.
Assay [15] concerns SK-MEL-5 melanoma.
The test system of assay [16] is UACC-62 melanoma.
Assay [17] has as its system LOX IMVI melanoma.
Assay [18] deals with SK-MEL-28 melanoma.
In assay [19] the test system is SK-MEL-2 melanoma.

In the case of `CSc1cc(SC)ncn1`, the growth was 96.6% in assay [1]; 95.7% in [2]; 124% in assay [3]; 112% in assay [4]; 102% in assay [5]; 98.1% in assay [6]. Moreover, the growth is 104% in assay [7]; 112% in [8]; 98.2% in assay [9]; 97.3% in assay [10]; 94.2% in assay [11]; 91% in [12]. In addition, the growth in assay [13] is 108%; in assay [14] it was 91%; in [15], 104%; in assay [16], 93.7%; in assay [17], 105%; in assay [18], 102%. Also, the growth in assay [19] was 100%.

For the molecule `COc1cc(-c2cc(C(=O)N3CCN(C(=O)c4ccccc4NCc4ccco4)CC3)nc3cc(-c4ccccc4)nn23)cc(OC)c1OC`, the growth is 12.3% in assay [1]; 42.9% in assay [2]; 6.82% (active) in assay [3]; 38.6% in [4]; 49.7% in assay [5]; 17.8% in [6]. In addition, the growth in assay [7] was 33.6%; in [8], 23.8%; in [9], 29.1%; in assay [10] it was 1.33% (active); in assay [11], 8.05% (active); in assay [12], 45.4%. The growth in [13] was 24.7%; in assay [14], 15.8%; in [15] it was 3.81% (active); in assay [16], 39.7%; in assay [17], 30%; in assay [18], 59.3%. Besides, the growth in assay [19] was 10.5%.

In the case of `COc1ccc(/C=C/C(=O)Nc2ccc(-c3nc4ccc(OC)cc4s3)cc2)cc1`, the growth in [1] is 95.7%; in assay [2] it was 111%; in assay [3] it was 112%; in [4] it was 116%; in [5], 106%; in assay [6], 102%. Besides, the growth was 111% in assay [7]; 106% in assay [8]; 111% in assay [9]; 110% in [10]; 102% in assay [11]; 105% in assay [12]. In addition, the growth was 109% in assay [13]; 101% in [14]; 104% in [15]; 108% in assay [16]; 92.3% in [17]; 111% in [18]. In assay [19], the growth is 105%.

Take `O=C(/C(=C/c1ccccc1)CN1CCCCC1)c1ccccc1`: the growth was 2.9% (active) in [1]; -24.8% (active) in assay [2]; -77.6% (active) in assay [3]; -9.79% (active) in [4]; 38.6% in assay [5]; -43.4% (active) in [6]. Also, the growth was -0.832% (active) in assay [7]; -48.4% (active) in assay [8]; -40.6% (active) in assay [9]; -30.6% (active) in assay [10]; 30.6% in assay [11]; 45.9% in [12]. In addition, the growth in assay [13] was -22.7% (active); in assay [14], -9.65% (active); in assay [15], -86% (active); in assay [16], -67% (active); in assay [17], -75.1% (active); in assay [18], -63% (active). For the same molecule, the growth in [19] is -67% (active).

With `O=C(CC(NC(=O)OCc1ccccc1)C(=O)OCc1ccccc1)OCc1ccccc1` (centres undefined), the growth in [1] was 112%; in [2], 123%; in assay [3], 125%; in assay [4], 103%; in assay [5], 110%; in [6], 111%. Moreover, the growth was 94.2% in assay [7]; 90.5% in assay [8]; 106% in [9]; 98.6% in assay [10]; 113% in [11]; 109% in assay [12]. Also, the growth is 90.4% in assay [13]; 93.8% in assay [14]; 94.1% in assay [15]; 97.2% in assay [16]; 101% in assay [17]; 108% in [18].
